Screens (PubChem)
Cruzain noTriton: qHTS Assay for Promiscuous and Specific Inhibitors of Cruzain (without detergent); Cruzipain (Trypanosoma cruzi), P25779; purified cruzain, Z-FR-AMC fluorescence, no detergent; Potency, µM, for the others: max response, negative = inhibition, usual class: inhibitors; 200,000 compounds, 2.3% hits;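 further: plate controls were enzyme without inhibitor for no effect and buffer without enzyme for full effect; nearly all actives have a fitted effect of over 40% in size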
Target sequence (P25779 123-467 limits assumed): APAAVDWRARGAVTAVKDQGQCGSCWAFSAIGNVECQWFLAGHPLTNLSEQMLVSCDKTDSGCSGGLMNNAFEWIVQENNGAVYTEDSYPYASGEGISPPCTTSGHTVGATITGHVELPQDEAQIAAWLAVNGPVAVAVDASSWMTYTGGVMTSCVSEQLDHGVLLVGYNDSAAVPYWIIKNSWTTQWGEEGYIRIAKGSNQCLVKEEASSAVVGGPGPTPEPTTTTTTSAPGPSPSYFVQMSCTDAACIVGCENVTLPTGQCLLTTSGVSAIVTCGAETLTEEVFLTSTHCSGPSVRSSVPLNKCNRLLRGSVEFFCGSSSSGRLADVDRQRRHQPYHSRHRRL
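Detergent-free condition (0.00005% Triton X-100) in acetate buffer pH 5.5 with DTT. 1.5 nM enzyme and compound were pre-mixed 15 min, then 2 uM Z-FR-AMC substrate added; reaction progress from fluorescence change between first and third reads (60 s).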
Cruzain Triton: qHTS Assay for Promiscuous and Specific Inhibitors of Cruzain (with detergent); purified cruzain, Z-FR-AMC fluorescence, 0.01% Triton; Potency, µM, without a hit: max response, negative = inhibition, usual class: inhibitors; 200,000 compounds, 0.43% hits;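 further: plate controls were neutral wells for no effect and buffer without enzyme for full effect; nearly all actives have a fitted effect of over 40% in size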
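Compounds were screened in titration against cruzain (1.5 nM) with 0.01% Triton X-100 to counter colloidal aggregation. Activity was the AMC fluorescence increase over 60 s after adding 2 uM Z-FR-AMC at pH 5.5.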
Numbers without * were called inactive; ? = inconclusive. The list is not random: actives were taken first. Their share in the collection is about 2.6%. The call rests on the fitted dose curve; in most records, active means well fitted curve in the direction sought with a large enough effect; inconclusive means small, poorly fitted or top-dose-only effect, or another doubt; inactive means no such curve, though single readings can be large; an effect the other way counts as inactive or inconclusive. Potency means the concentration at half of the fitted maximal effect.

SMILES	Cruzain noTriton	Cruzain Triton
Cc1ccc(Cc2nc3ccccc3nc2SCC(=O)N2CCc3ccccc32)cc1	-2%	2%
COc1ccccc1NC(=O)c1ccc(NC(=O)COC(=O)C(C)C)cc1	3%	-4%
CN(C)c1nc(SCC#N)nc(N2CCOCC2)n1	-7%	4%
COc1cccc(CNC(=O)CCCN2C(=O)CCn3nc(-c4cccn4C)cc32)c1	0%	-1%
c1ccc(-c2ccc(N3CC4(CCNCC4)C3)cc2)cc1	?	1%
Cc1ccc2c(c1)c1c3n2CCN(C(=O)c2cccc(C(F)(F)F)c2)C3CCC1 (stereo not drawn)	0.63µM*	-5%
COc1ccc(C(=O)Nc2ccc(NC(=O)c3cccs3)cc2)cc1Cl	7.9µM*	3%
CC(C)(C)OC(=O)N1CCC(c2c(C(=O)NCc3ccc4c(c3)OCO4)cnn2-c2ccc(F)cc2F)CC1	12%	-9%
O=C1OCCN1C(=O)[C@H]1[C@H](c2ccccc2)C(c2ccccc2)=NN1c1ccccc1	?	1%
Cc1cccc(C(=O)Nc2cccc(OCc3cc(=O)n4c(C)csc4n3)c2)c1	-4%	1%
CCOc1ccc(C2C(C#N)=C(N)N(c3sc4c(c3C#N)CCCC4)C3=C2C(=O)CCC3)cc1 (stereo not drawn)	-6%	-3%
Cc1ccccc1NCC(=O)N/N=C/c1c(C)c(C(=O)c2ccc(Cl)cc2)n2ccccc12	7.9µM*	-9%
COc1ccc(NC(=O)c2sc3nc4c(c(-c5ccc(OC)cc5)c3c2N)C(=O)CC(C)(C)C4)cc1	-16%	-4%
CC(C)CN(CCCNC(=O)c1cn(C)c2ccc(S(=O)(=O)N(C)C3CCCCC3)cc2c1=O)CC(C)C	-12%	-1%
COCc1nnc(NC(=O)CCC2CCCCC2)s1	-5%	2%
CCCC(=O)Nc1nc(C)c(-c2csc(Nc3ccccc3C)n2)s1	-27%	2%
O=[N+]([O-])c1cc(-n2cnnn2)ccc1N1CCC(Cc2ccccc2)CC1	25µM*	-5%
CC(C)(C)c1cc(C(=O)/C=C/c2ccc(C(=O)O)cc2)cc(C(C)(C)C)c1	11%	?
CC(C)CC(C(=O)OCC(=O)Nc1cccc(Cl)c1)N1C(=O)C2CC=CCC2C1=O (stereo not drawn)	-19%	14µM*
Oc1ccc(N=C/C=C/c2cccc(Br)c2)cc1-c1nc2ccccc2s1	20µM*	-6%
Cc1cccc(C2=NN(c3ccccc3)[C@H](CO)[C@H]2c2ccc(Cl)cc2)c1	35µM*	0%
COc1cc(C(=O)Nc2ccc3[nH]c(=O)sc3c2)cc(OC)c1OC	-7%	-2%
COC(=O)c1c(NC(=S)Nc2cc(OC)c(Cl)cc2OC)sc2c1CCCCC2	16µM*	-2%
Cc1ccc(-n2nc3c(c2NC(=O)/C=C\c2ccc4c(c2)OCO4)CSC3)c(C)c1	25µM*	-6%
O=C(CSc1ncnc2ccccc12)c1ccc2c(c1)OCCO2	-5%	-6%
SMILES	Cruzain noTriton	Cruzain Triton
CCOC(=O)C1=c2s/c(=C\c3cccnc3)c(=O)n2C(N)=C(C(=O)OC)C1c1cccnc1 (stereo not drawn)	14%	-8%
CCc1ccc(Nc2sc(C(=O)c3ccccc3)c(N)c2S(C)(=O)=O)cc1	-8%	-10%
O=C(Nc1ccc2c(c1)OCO2)C1Cc2ccccc2CN1S(=O)(=O)c1cccs1 (stereo not drawn)	25µM*	-3%
Cc1sc(NC(=O)C2CCCC2)c(C#N)c1C	-17%	-18%
COc1ccc(NC(=O)C2CCN(S(=O)(=O)c3ccc4[nH]c5c(c4c3)CCCCC5)CC2)cc1	-30%	2%
Nc1nc(N)c2[nH]cnc2n1 (tested in a mixture with another compound)	9%	3%
C=Cc1ccc(CN2C(=O)c3ccccc3Sc3ccc(C(=O)OCc4ccco4)cc32)cc1	13µM*	-2%
Cc1ccc(OCC(=O)N(Cc2ccco2)Cc2ccco2)cc1C	-9%	-5%
O=C(Nc1ccc(F)cc1)c1ccc(COc2ccccc2)cc1	13µM*	-1%
O=S(=O)(O)c1cc(O)c2c(N=Cc3ccccc3O)cc(S(=O)(=O)O)cc2c1	-5%	1%
Cc1ccccc1OCc1nc(-c2ccc(-n3cccc3)cc2)no1	?	0%
Cc1ccc(NC(=O)CSc2nc3ccc(NC(=O)CCc4ccccc4)cc3s2)cc1	4%	-1%
COC(=O)c1c(NC(=O)Cc2ccccc2)sc(C)c1C	-9%	-8%
Cc1cnc(NC(=O)CSc2nc3ccccc3s2)s1	-10%	-5%
Cc1ccc(N2CCN(S(=O)(=O)c3ccc4[nH]c5c(c4c3)CCCCC5)CC2)c(C)c1	3.2µM*	3%
